Assay outcomes deposited in PubChem by Broad Institute.
SIRT5 inh: sirtuin-5 (human) deacylase inhibition; inhibition, % at 15 µM; Purified SirT5, succinyl-peptide AMC, trypsin-coupled fluorescence; Q9NXA8; actives 1.1% (n = 330,000); AID 652115; in the data active = inhibition above about 15%
Target sequence (Q9NXA8 whole entry, looked up): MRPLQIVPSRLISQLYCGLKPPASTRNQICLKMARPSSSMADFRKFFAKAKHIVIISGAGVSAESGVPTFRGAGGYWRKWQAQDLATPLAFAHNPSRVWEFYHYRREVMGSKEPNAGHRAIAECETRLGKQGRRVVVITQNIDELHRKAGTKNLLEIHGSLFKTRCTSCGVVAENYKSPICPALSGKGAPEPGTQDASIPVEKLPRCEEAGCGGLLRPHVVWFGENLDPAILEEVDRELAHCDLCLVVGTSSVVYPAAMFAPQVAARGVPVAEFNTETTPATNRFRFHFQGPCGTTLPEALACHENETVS
PvdQ inh: P. aeruginosa PvdQ acylase inhibition; purified PvdQ acylase, fluorescence plate reader; inhibition, % at 10 µM; actives 0.063% (n = 340,000); in the data active = inhibition above about 30%, passing the limit was not always enough
PglD DTNB: blocks C. jejuni PglD acetyltransferase activity; actives 0.098% (n = 360,000); inhibition, % at 12.5 µM; purified PglD enzyme, DTNB colorimetric CoA detection; in the data active = inhibition above about 16%, passing the limit was not always enough
FGF22 binding: binders of recombinant human FGF22 by thermal shift. Q9HCT0. SYPRO orange fluorescence; percent of sucrose octasulfate shift, DMSO zero. activity (Tm shift, normalised), % at 9.99 µM. actives 1.5% (n = 340,000);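 active = mean Tm shift, scaled 0 neutral to 100 positive control, at about 1.3% or above, every replicate too, limit read from the data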
dFosB act: activators of mouse delta FosB homodimer; purified delta FosB, TAMRA-CDK5 oligo fluorescence polarization; percent of positive-control signal above neutral wells; activation, % at 25 µM; actives 0.99% (n = 340,000); AID 493131;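 active = mean activation above about 17%, with every replicate also reaching it, limit read from the data, passing the limit was not always enough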
Target sequence (P13346 whole entry, looked up): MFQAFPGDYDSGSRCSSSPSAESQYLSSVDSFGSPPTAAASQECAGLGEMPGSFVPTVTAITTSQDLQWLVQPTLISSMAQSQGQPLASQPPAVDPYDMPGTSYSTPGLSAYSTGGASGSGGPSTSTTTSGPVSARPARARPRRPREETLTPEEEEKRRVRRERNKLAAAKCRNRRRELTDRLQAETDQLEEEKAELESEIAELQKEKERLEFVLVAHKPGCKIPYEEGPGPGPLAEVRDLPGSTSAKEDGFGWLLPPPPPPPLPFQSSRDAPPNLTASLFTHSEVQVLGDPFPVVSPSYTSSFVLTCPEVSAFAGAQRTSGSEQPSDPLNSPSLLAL
CDK5 inh: CDK5/p35 (human) kinase inhibition; Recombinant CDK5/p35, ADP-Glo luminescence, 60 min; Q00535+Q15078; actives 0.01% (n = 330,000); inhibition, % at 10 µM;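 active = highest replicate inhibition of at least 50% and at least 75% of replicates reaching 50%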
Of the large screens only hits and unclear results are named; the others gave an inactive call. Compounds with a hit are over-represented: about 2.8% of the library has one in this group of screens.

Cc1c(C(=O)N2CCN(c3ccccn3)CC2)cccc1[N+](=O)[O-]	none (no result: PglD DTNB)
COCC#Cc1ccc2c(c1)O[C@H](CN(C)C(=O)C1CC1)[C@@H](C)CN([C@@H](C)CO)S2(=O)=O	none (no result: PvdQ inh, dFosB act, CDK5 inh)
CCOc1cc2c(cc1OC)C(c1cccc([N+](=O)[O-])c1)NCC2 (configuration not stated)	FGF22 binding 43 (no result: PglD DTNB)
COc1ccc(S(=O)(=O)N(C)C[C@H]2OCCCC[C@@H](C)Oc3ccc(NS(=O)(=O)c4cn(C)cn4)cc3C(=O)N([C@@H](C)CO)C[C@H]2C)cc1	SIRT5 inh 16.0 (no result: PvdQ inh, dFosB act, CDK5 inh)
COCc1cc(C)nc(OCC(=O)N/N=C/c2ccc(OC)c(O)c2)c1C#N	FGF22 binding 44.2 (no result: PglD DTNB)
CC(C)=CCN1CCN(Cc2ccc3nsnc3c2)CC1CCO (configuration not stated)	FGF22 binding 43 (no result: PglD DTNB)
COCCN=c1scc(-c2cccs2)n1/N=C/c1ccc(O)c(O)c1O	FGF22 binding 89 (no result: PglD DTNB)
C=C(C)CSc1nc2c(c(=O)[nH]c(=O)n2C)n1Cc1ccccc1	none
O=C(CCCCCCCC(=O)c1ccccc1)c1ccccc1	FGF22 binding 44
CCS(=O)(=O)Nc1ccc2c(c1)C(=O)N(C)[C@H]1CC[C@@H](CC(=O)NCc3ccccc3F)O[C@@H]1CO2	none (no result: PvdQ inh, dFosB act, CDK5 inh)
COc1ccc(C(C)C)cc1S(=O)(=O)NCC1CCCO1 (configuration not stated)	SIRT5 inh 15
CS(=O)(=O)N1CCN(c2ccc(NC(=O)COc3ccccc3)cc2)CC1	none (no result: SIRT5 inh)
C[C@@H]1CN([C@@H](C)CO)C(=O)c2cc(C3=CCCC3)cnc2O[C@@H]1CN(C)C	none (no result: PvdQ inh, dFosB act, CDK5 inh)
CC(C)OC(=O)c1cccc(C(=O)Oc2ccc(Br)cc2)n1	none (no result: SIRT5 inh, FGF22 binding)
COCC(=O)Nc1ccc2c(c1)C(=O)N(C)C[C@H](OC)[C@@H](C)CN(CCC(F)(F)F)[C@H](C)CO2	none (no result: PvdQ inh, dFosB act, CDK5 inh)
O=C(Nc1ccccc1C(=O)N/N=C/c1ccncc1)c1ccccc1	FGF22 binding 44
CCOc1ccc(/C=C/C(=O)CCC(=O)O)cc1	FGF22 binding 43.0
O=C(N/N=C\c1ccc(-c2ccc([N+](=O)[O-])cc2)o1)c1ccc2c(c1)OCO2	none (no result: SIRT5 inh, FGF22 binding)
COc1cc(CO)cc(I)c1O[C@H]1C=C(C(=O)NCCO)C[C@@H](NCc2ccccc2F)[C@@H]1O	none (no result: PvdQ inh, dFosB act, CDK5 inh)
O=C1c2ccccc2C(=O)c2c(NCCCN(CCO)CCO)cccc21	dFosB act 55.8 (no result: PglD DTNB)
C[C@@H]1CCCCO[C@@H](CN(C)S(C)(=O)=O)[C@H](C)CN([C@H](C)CO)C(=O)c2cc(NS(=O)(=O)c3ccccc3)ccc2O1	none (no result: PvdQ inh, dFosB act, CDK5 inh)
CS(=O)(=O)Nc1ccc2c(c1)[C@H]1C[C@H](CC(=O)NCc3ccc(Oc4ccccc4)cc3)O[C@@H](CO)[C@H]1O2	none (no result: PvdQ inh, dFosB act, CDK5 inh)
O=S(=O)(c1ccccc1)c1ccc(C(F)(F)F)cn1	FGF22 binding 44 (no result: PglD DTNB)
CC(C)c1ccc(NC(=O)CN2C(=O)NC(Cc3c[nH]c4ccccc34)C2=O)cc1 (configuration not stated)	none
C[C@H]1CN([C@@H](C)CO)S(=O)(=O)c2ccc(-c3ccc(C#N)cc3)cc2O[C@@H]1CN(C)Cc1cccc(F)c1	SIRT5 inh 16 (no result: PvdQ inh, dFosB act, CDK5 inh)
Cn1cnc(CCNC(=O)C[C@H]2CC[C@H]3[C@@H](COC[C@@H](O)CN3C(=O)C3CC3)O2)c1	none (no result: PvdQ inh, dFosB act, CDK5 inh)
CCn1cc(C(=O)O)c(=O)c2cnc(N3CCN(C(=S)NC(=O)c4ccc(F)c(F)c4)CC3)nc21	none
COc1ccc(-c2[nH]ncc2[C@@H]2C[C@H]3CN(Cc4ccccc4C)C(=O)[C@]34CCCN24)cc1	FGF22 binding 43.5 (no result: PglD DTNB)
CO[C@H]1CN(C)C(=O)c2ccc(NC(=O)NC(C)C)cc2OC[C@H](C)N(CC2CC2)C[C@@H]1C	none (no result: PvdQ inh, dFosB act, CDK5 inh)
Cc1cccc(NC(=O)C(=O)N/N=C/c2ccncc2)c1	FGF22 binding 43.5 (no result: PglD DTNB)
COc1ccc(OCC(=O)NNC(=O)Nc2cccc(Cl)c2)cc1	none
COCCNc1c2c(nc3ccccc13)CCC2	none
Cc1sc2nc(N3CCOCC3)[nH]c(=O)c2c1-c1ccccc1	SIRT5 inh 31 (no result: PglD DTNB)
C/C=C/c1ccc2c(c1)O[C@H](CN(C)Cc1ccccc1F)[C@H](C)CN([C@H](C)CO)S2(=O)=O	SIRT5 inh 13.0 (no result: PvdQ inh, dFosB act, CDK5 inh)
O=C(Nc1ccccc1)[C@H]1[C@H](CO)[C@H]2Cn3c(cccc3=O)[C@H]2N1CC1CC1	none (no result: PvdQ inh, dFosB act, CDK5 inh)
COc1ccccc1C(=O)NCC1(c2ccccc2)CCCC1	FGF22 binding 43 (no result: PglD DTNB)
C[C@@H]1CN([C@@H](C)CO)C(=O)c2cc(NC(=O)Nc3cccc4ccccc34)ccc2O[C@@H](C)CCCCO[C@@H]1CN(C)C(=O)C1CCCCC1	none (no result: PvdQ inh, dFosB act, CDK5 inh)
O=C(N/N=C/C=C/c1ccccc1[N+](=O)[O-])c1cccs1	none
Cc1ccccc1NC(=O)/C=C/c1cccs1	FGF22 binding 43 (no result: PglD DTNB)
C[C@@H]1CCCCO[C@H](CN(C)C(=O)c2ccncc2)[C@@H](C)CN([C@H](C)CO)C(=O)c2cc(NS(=O)(=O)c3cn(C)cn3)ccc2O1	none (no result: PvdQ inh, dFosB act, CDK5 inh)
Cc1cc2c(cc1C)C(c1ccccc1F)CC(=O)N2 (configuration not stated)	none
CCOC(=O)Cc1csc(NC(=O)CCc2ccccc2)n1	none
C[C@H](CO)N1C[C@H](C)[C@H](CN(C)C(=O)C2CCOCC2)Oc2cc(C#Cc3ccncc3)ccc2S1(=O)=O	none (no result: PvdQ inh, dFosB act, CDK5 inh)
